Measured values as given in PubChem BioAssay (NCI).
“And” between values parts separate entries of the source, which are not always exact repeats. Identical values can stand only once. Compounds without any hit were thinned out: in the full panel of roughly 79,000, 15% have a hit. The source made the active and inactive calls. Rule as the data show it: active = growth inhibition above about 70%; inactive = the rest.

Assay: NCI Yeast Anticancer Drug Screen. Data for the rad50 strain (AID 155);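 also: 0% = growth of vehicle-only cultures of the same strain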
Conditions: S. cerevisiae rad50 strain growth inhibition, hits give high values; at 50.0 µM unless noted
Experimental: Growth inhibition of yeast strains with defined genetic alterations is measured as a screen for potential anti-cancer activity. Selected strains with alterations in DNA damage repair or cell cycle control were exposed to compounds and growth inhibition was measured relative to vehicle treated controls. The strain used in this assay is rad50

Structure (SMILES)	growth inhibition
Cc1ccc(Nc2cc(C(=O)O)c(Nc3ccc(C)cc3)cc2C(=O)O)cc1	0.7% (inactive)
CC1CN=C(N(C(=O)Nc2ccccc2)C2CCCCC2)S1 (stereo not given)	-43.1% (inactive)
O=c1oc2ccccc2c(O)c1Cc1ccccc1Cc1c(O)c2ccccc2oc1=O	4.4% (inactive)
Clc1ccc(N=Nc2nc3ccccc3nc2N=Nc2ccc(Cl)cc2Cl)c(Cl)c1	-32.5% (inactive)
N#Cc1nc(C2CC2)oc1N	-18.7% (inactive)
CC(=O)OC(OC(C)=O)c1ccccc1	24.2% (inactive)
CCOc1ccccc1N1CCN(CC(O)CSc2ccccc2)CC1 (stereo not given)	1.3% (inactive)
N=C(N)c1ccc(NC(=S)Nc2ccc(C(=N)N)cc2)cc1	43.1% (inactive)
O=C(CCc1ccccc1)On1nnc2ccccc2c1=O	-19.1% (inactive)
ClCCCN(CCCCl)c1ccc(C=Nc2cccc(Cl)c2)c(Cl)c1	91.1% (active)
CN(C)CC1CCCCCC(CN(C)C)C1=O (stereo not given)	-17.9% (inactive) and 38% (inactive)
CCCCCCNC(=O)CCN(C(=O)O)S(=O)(=O)c1ccc(NC(=O)c2ccccc2)cc1	11.7% (inactive)
COc1cccc(-c2cc(=O)c3cc(C)cnc3[nH]2)c1	-17.2% (inactive)
CN(CCO)c1ccccc1	-12.3% (inactive)
[N-]=[N+]=Nc1c2c(nc3ccccc13)CCCC2	-38.1% (inactive)
COc1ccccc1NC(=O)C1=C(C)NC(C)=C(C(=O)Nc2ccccc2OC)C1c1ccccc1F	32% (inactive)
Cc1nc2c(cnn2C)c(=O)n1C(C)C	3.3% (inactive)

Structure (SMILES)	growth inhibition
OCC1C(CO)C2CC1C1N=NN(c3ccccc3)C21 (stereo not given)	-4.8% (inactive)
CN(C)c1ccc(/C=C/C=C2\C=Cc3ccccc32)cc1	0.55% (inactive)
c1c[nH]c(CN2CCOCC2)n1	-32% (inactive)
C/C(=N\N/C=N/S(=O)(=O)c1ccccc1)c1ccccc1	-12.2% (inactive)
O=c1ccn(C2OC(COC3CCCCO3)C(OC3CCCCO3)C2OC2CCCCO2)c(=O)n1-c1ccccc1 (stereo not given)	39.7% (inactive)
O=C(NCCNC(=O)C(Br)(Br)Br)C(Br)(Br)Br	82.3% (active)
Cc1nnc(-n2cccc2)s1	0.8% (inactive)
N#CC(C(=O)NN)C1CCCCC1 (stereo not given)	-0.85% (inactive)
CC(=O)c1cccc(NC(=O)Oc2cc(=O)oc3ccccc23)c1	5.75% (inactive)
ClC1=C(Cl)C(Cl)(Cl)c2c3c(c4c(c21)C(Cl)(Cl)C(Cl)=C4Cl)C(Cl)(Cl)C(Cl)=C3Cl	-0.6% (inactive)
COc1ccc(C(=O)Oc2ccccc2C(C)=O)cc1	-2.65% (inactive)
O=C1c2cccc3c([N+](=O)[O-])ccc(c23)C(=O)N1Cc1cccnc1	99.3% (active)
CC(C)NC(=O)OCc1c(COC(=O)NC(C)C)c(-c2ccccc2)n(C)c1-c1ccccc1	12.6% (inactive)
CCOC(=O)c1ccc(N=Cc2ccc(N(CCC#N)CCC#N)cc2)cc1	9.35% (inactive)
Nc1nc(=S)c2c(ncn2CCO)[nH]1	-25.1% (inactive)
O=C(O)c1cc(C(=O)C(=O)c2cc(C(=O)O)c(O)c3ccccc23)c2ccccc2c1O	-31.7% (inactive)
O=S(=O)(O)c1ccc(Nc2ccccc2)cc1	-1.2% (inactive) and 5.95% (inactive)

Same assay, conditions: S. cerevisiae rad50 strain growth inhibition; at 5.0 µM (retest, dose inferred, filed as 0.5); hits give high values

Structure (SMILES)	growth inhibition
NN1CCOC(c2ccccc2)C1 (stereo not given)	15% (inactive)
CC(O)C(=O)NC1CCCCC1 (stereo not given)	3% (inactive)
CCCCCCCCCCNC(=O)CI	20% (inactive)

Same assay, conditions: S. cerevisiae rad50 strain growth inhibition; at 50.0 µM (retest, dose inferred, filed as 5.0); hits give high values

Structure (SMILES)	growth inhibition
NN1CCOC(c2ccccc2)C1 (stereo not given)	57% (inactive)
CC(O)C(=O)NC1CCCCC1 (stereo not given)	26% (inactive)
CCCCCCCCCCNC(=O)CI	98% (active)
